Methyltransferases = Primary Screen for Target Class Profiling of Small Molecule Inhibitors of Methyltransferases | purified enzyme, MTase-Glo SAH luminescence; active compounds read low | calls only at 40 µM | 3.9% of 25,000 active | AID 1745853, 2022; call rule not given here
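Each enzyme was assayed with SAM and its substrate. SAH formation detected by MTase-Glo luminescence; single-point 40 uM screen[…].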
The depositor's hits bear a star; i = inactive; + = active, no number; ! = not active in a repeat. The entries come from a sample that favours hits as a whole. On the % scale 0 is the no-effect control and ±100 the full control effect.

SMILES	Methyltransferases
CC(=O)OC1C(CO)OC(O[C@H]2[C@H](OC(=O)[C@]34CCC(C)(C)C[C@H]3C3=CCC5[C@@]6(C)CC[C@H](O[C@@H]7O[C@H](C(=O)O)[C@@H](O)[C@H](O[C@@H]8OC[C@@H](O)[C@H](O)[C@H]8O)[C@H]7O[C@@H]7O[C@H](CO)[C@H](O)[C@H](O)[C@H]7O)[C@@](C)(C=O)C6CC[C@@]5(C)[C@]3(C)C[C@H]4O)O[C@H](C)[C@H](OC3OC(C)C(OC4OCC(O)C(O)C4O)C(O)C3O)[C@@H]2O)C(O)C1O (some centres not stated)	i
Cc1ccc(Cn2c(=O)c3ccccc3n3c(=O)n(Cc4cccc(F)c4)nc23)cc1	i
CC(C)Oc1ccc(CN2C(=O)c3cc4occc4n3CC2(C)C(=O)NC2CCCCC2)cc1 (configuration not stated)	i
CC1(C(=O)NCc2ccccc2)Cn2c(nc3ccccc32)C(=O)N1Cc1ccc(Cl)cc1 (configuration not stated)	i
COc1cc(C2Oc3c(OC)cc(CCCO)cc3C2CO)ccc1O (configuration not stated)	+
CCOC(=O)c1cc2n(n1)CC(C)(C(=O)NC1CCCCCC1)N(Cc1ccc(F)cc1)C2=O (configuration not stated)	i
Cc1ccc(NC(=O)Cn2nc3n(C)c(=O)c4ccc(C(=O)NC5CCCC5)cc4n3c2=O)cc1F	i
Cc1ccc2c(c1)c(-n1cccc1)c1n2CC(C)(C(=O)NC2CCCCC2)N(Cc2ccco2)C1=O (configuration not stated)	i
CCCn1cnc2c1CN(S(=O)(=O)c1ccc(F)cc1)[C@H](C(=O)OC)C2	i
COc1ccccc1CNC(=O)C1(C)Cn2nc(-c3ccccc3)cc2C(=O)N1Cc1ccc2c(c1)OCO2 (configuration not stated)	i
CN1CCN(C2CCC(n3cc(-c4ccc(Oc5ccccc5)cc4)c4c(N)ncnc43)CC2)CC1 (configuration not stated)	+
CC(C)(Sc1ccc(CCN(CCCCC2CCCCC2)C(=O)NC2CCCCC2)cc1)C(=O)O	+!
COc1cc2c(NC3CCN(C(C)C)CC3)nc(N3CCC(F)(F)CC3)nc2cc1OCCCN1CCCC1	+
COc1cccc(CCC(=O)N2CCC(OCC3CC3)C2)c1 (configuration not stated)	i
CC(C)CCn1c(=O)c2ccc(C(=O)NC3CCCCC3)cc2n2c(=O)n(CC(=O)NC(C)C)nc12	i
O=C(NCCc1ccccc1)c1ccc(CN2C(=O)CCn3nc(-c4cccc(Cl)c4)cc32)cc1	i
CC1CCCC(NC(=O)C2(C)Cn3c(cc4occc43)C(=O)N2Cc2cccc(Cl)c2)C1C (configuration not stated)	i
Cc1cccc(CN2C(=O)c3ccc(-c4ccccc4)n3CC2(C)C(=O)NC2CCCCC2)c1 (configuration not stated)	i
O=C(NCCc1ccccc1)Nc1cccn2ncnc12	i
O=C1C(SCCO)=C(SCCO)C(=O)c2ccccc21	+
Cc1ccc(C)c(NC(=O)N2CCn3cccc3C2C(C)C)c1 (configuration not stated)	i
C[C@@H]1CC[C@]2(C(=O)O)CC[C@]3(C)C(=CCC4[C@@]5(C)C[C@@H](O)[C@H](O)[C@@](C)(CO)C5CC[C@]43C)C2[C@H]1C (some centres not stated)	i
CCc1nc2c(=O)n(CC(=O)N3CCN(c4cccc(C)c4C)CC3)nc(C)c2s1	i
CCCn1c(=O)c2ccccc2n2c(SCC(=O)Nc3cccc(Cl)c3)nnc12	i
CC(C)(C)c1cc2n(n1)CC(C)(C(=O)NCc1ccccc1)N(c1ccc(F)cc1F)C2=O (configuration not stated)	i
SMILES	Methyltransferases
COc1ccc(C(=O)Nc2ccc3c(c2)C(=O)N(C)C2=NCCN23)cc1	i
CCC(=O)N1CCN(c2ccc(-n3c(=O)ccc4cnc5ccc(-c6cnc7ccccc7c6)cc5c43)cc2C(F)(F)F)CC1	i
CC(C)CNC(=O)c1ccc2c(=O)n(C)c3nn(CC(=O)NC4CCCC4)c(=O)n3c2c1	i
O=C(O)CSc1cc(NS(=O)(=O)c2ccc(Br)cc2)c2ccccc2c1O	+
CCCCN1C(=O)c2cc(C(=O)NCCc3ccc(OCC)cc3)nn2CC1(C)C(=O)NC1CCCC1 (configuration not stated)	i
Oc1cccc(Nc2ccnc3[nH]c4ccccc4c23)c1	+
O=C(c1cc(F)ccc1F)N1CCCCC1c1nc(-c2cnccn2)n[nH]1 (configuration not stated)	i
COC(=O)c1cc2n(n1)CC(C)(C(=O)NC1CCCCCC1)N(c1ccccc1C)C2=O (configuration not stated)	i
Cc1cc2c(cc3n2CC(C)(C(=O)NC2CCCCCCC2)N(C2CCCCC2)C3=O)o1 (configuration not stated)	i
CCC(C)NC(=O)c1ccc2c(=O)n(CCC(C)C)c3nn(CC(=O)Nc4ccccc4C)c(=O)n3c2c1 (configuration not stated)	i
COCCN1C(=O)c2c(-n3cccc3)c3cc(C)ccc3n2CC1(C)C(=O)NCCC(C)C (configuration not stated)	i
Cc1cc(NC(=O)c2cccc(NC(=O)/C=C/CN(C)C)c2)ccc1Nc1nccc(-c2cccnc2)n1	+

Screening data: PubChem, National Center for Advancing Translational Sciences (NCATS)
